Reference: PubChem BioAssay (NCATS)
“And” between values parts separate entries of the source, which are not always exact repeats. Equal values may be shown once. Results filed as inconclusive are left out. Values without a mark were called inactive. The source made the active and inactive calls. The call rests on the fitted dose curve; in most records, active means well fitted inhibition curve with a large enough effect; inconclusive means small, poorly fitted or top-dose-only effect; inactive means flat fitted curve, though single readings scatter.

What was measured:
CRL-7250 [1] = assay: Cytotoxic Profiling of Annotated Libraries Using Quantitative High-Throughput Screening (AID 1296008); conditions: Five cell lines viability, CellTiter-Glo ATP luminescence, 48-72 h; max response: active compounds read low; further: potency means the concentration at half of the fitted maximal effect; on max response: on the % scale 0 is the no-effect control and ±100 the full control effect
Method in brief: (§1)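 Cytotoxicity was measured as CellTiter-Glo ATP luminescence, read after 10 min at room temperature. Compound treatment of the cells lasted 48 or 72 hr at 37 degrees Celsius in a qHTS format.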

HEK293 = assay: as above; conditions: Five cell lines viability, CellTiter-Glo ATP luminescence, 48-72 h; max response: active compounds read low
Method in brief: as §1

HaCat [2] = assay: as above; conditions: Five cell lines viability, CellTiter-Glo ATP luminescence, 48-72 h; max response: active compounds read low
Method in brief: as §1

NIH3T3 = assay: as above; conditions: Five cell lines viability, CellTiter-Glo ATP luminescence, 48-72 h; max response: active compounds read low
Method in brief: as §1

HACAT [3] = assay: qHTS assay to identify novel small-molecules to repurpose for Merkel cell carcinoma treatment (AID 1296009); conditions: MCC and control cell lines, CellTiter-Glo viability, 72 h; at 44.8 µM (top of the series) unless noted
Method in brief: (§2)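 Cell viability, measured as CellTiter-Glo luminescence, was normalized between DMSO and no-cell wells. The cells had been exposed to 8- or 11-point compound dilutions for 72 hr at 37 degree celsius.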

TAB165 = assay: qHTS profiling for inhibitors of Plasmodium falciparum proliferation (AID 504749); further: potency means the concentration at half of the fitted maximal effect; conditions: P. falciparum in erythrocytes, SYBR Green DNA, 72 h; series mostly up to 28.7 µM
Method in brief: (§3)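 SYBR Green fluorescence of parasite DNA, read after lysis and overnight dark incubation, measured growth over 72 h in erythrocyte culture at 0.3% parasitemia and 2.5% hematocrit. Data normalised to DMSO and 0.29 uM artemisinin, with plate-drift correction.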

W2 = assay: as above; conditions: P. falciparum in erythrocytes, SYBR Green DNA, 72 h; series mostly up to 28.7 µM
Method in brief: as §3

KB-3-1 = assay: Cytotoxic Profiling of Annotated Libraries Using Quantitative High-Throughput Screening (AID 1296008); conditions: Five cell lines viability, CellTiter-Glo ATP luminescence, 48-72 h; max response: active compounds read low; further: potency means the concentration at half of the fitted maximal effect; on max response: on the % scale 0 is the no-effect control and ±100 the full control effect
Method in brief: as §1

HEK293T = assay: qHTS assay to identify novel small-molecules to repurpose for Merkel cell carcinoma treatment (AID 1296009); conditions: MCC and control cell lines, CellTiter-Glo viability, 72 h; at 44.8 µM (top of the series)
Method in brief: as §2

CRL-7250 [4] = assay: as above; conditions: MCC and control cell lines, CellTiter-Glo viability, 72 h; at 44.8 µM (top of the series) unless noted
Method in brief: as §2
Further: nearly all actives have a fitted effect of over 60% in size.

CN1C2CCC(C)(C)C1CC(OC(=O)C(O)(c1cccs1)c1cccs1)C2 (centres undefined)
max response (CRL-7250 [1]): -6.95%
max response (HEK293): -10.3%
outcome (HaCat [2]): inactive
max response (NIH3T3): -4.3%
outcome (HACAT [3]): inactive

CCCCCCCCCCCC[N+](C)(C)CCOc1ccccc1
Potency (TAB165): 5.62 µM (active)
Potency (W2): 3.79 µM (active)
Potency (CRL-7250 [1]): 18.8 µM (active)
Potency (HEK293): 8.41 µM (active)
Potency (HaCat [2]): 16.8 µM (active)

COc1cc(N)c(Cl)cc1C(=O)NC1CN2CCC1CC2 (centres undefined)
max response (CRL-7250 [1]): -0.63%
max response (HaCat [2]): -3.99%
max response (KB-3-1): 8.72%
outcome (NIH3T3): inactive

CC[n+]1c(-c2ccccc2)c2cc(N)ccc2c2ccc(N)cc21
Potency (TAB165): 17.8 nM (active) and 224 nM (active)
Potency (W2): 21.3 nM (active) and 37.9 nM (active)
Potency (CRL-7250 [1]): 6.68 µM (active)
Potency (HEK293): 0.596 µM (active)
Potency (KB-3-1): 8.2 µM (active) and 23.1 µM (active)

Clc1ccc(CO/N=C(\Cn2ccnc2)c2ccc(Cl)cc2Cl)c(Cl)c1
Potency (TAB165): 1.41 µM (active)
Potency (W2): 1.69 µM (active)
max response (CRL-7250 [1]): -2.86%
max response (KB-3-1): 0.479%

CC(=O)OC1(c2ccccc2)CCN(CCc2ccccc2)CC1
max response (HaCat [2]): -10.1%
max response (KB-3-1): -24%
max response (NIH3T3): -21.5%

C[N+]1(CCC(C(N)=O)(c2ccccc2)c2ccccc2)CCCCC1
Potency (TAB165): inactive
Potency (W2): inactive
outcome (HEK293): inactive
max response (HaCat [2]): -10.3%
max response (KB-3-1): 6.68%
outcome (NIH3T3): inactive
outcome (HEK293T): inactive

N#Cc1nn(-c2c(Cl)cc(C(F)(F)F)cc2Cl)c(N)c1S(=O)C(F)(F)F (centres undefined)
Potency (TAB165): 6.31 µM (active)
max response (CRL-7250 [1]): -17%
max response (HaCat [2]): -11.3%
max response (KB-3-1): -1.94%

C[C@]12CC[C@H]3[C@@H](CCC4=CC(=O)CC[C@@]43C)[C@@H]1CC[C@@H]2C(=O)O
outcome (CRL-7250 [1]): inactive
outcome (HaCat [2]): inactive
max response (NIH3T3): 3.4%
outcome (CRL-7250 [4]): inactive
outcome (HACAT [3]): inactive

COc1ccc2c(C(=O)c3ccc(Cl)cc3)c(C)n(CC(=O)O)c2c1
max response (CRL-7250 [1]): -9.6%
outcome (KB-3-1): inactive
max response (NIH3T3): -34.1%

COCC(=O)N(c1c(C)cccc1C)C(C)C(=O)OC (centres undefined)
Potency (W2): inactive
max response (CRL-7250 [1]): 1.66%
max response (HaCat [2]): 3.69%
max response (KB-3-1): -13.6%
outcome (NIH3T3): inactive

Cc1ncc2n1-c1ccc(Cl)cc1C(c1ccccc1F)=NC2
Potency (TAB165): inactive
Potency (W2): inactive
max response (HEK293): -4.93%
outcome (HaCat [2]): inactive
max response (KB-3-1): -24.4%
max response (NIH3T3): -10.5%
outcome (HACAT [3]): inactive

CCOC(C(=O)OCCN(C)C)(c1ccccc1)c1ccccc1
max response (HEK293): -2.86%

CC1COC2(c3ccccc3Cl)c3cc(Cl)ccc3NC(=O)CN12 (centres undefined)
max response (CRL-7250 [1]): -0.632%
outcome (HaCat [2]): inactive
max response (NIH3T3): 2.64%
outcome (HACAT [3]): inactive

Cc1ccc([N+](=O)[O-])[c]2c1[O][Hg]2
Potency (CRL-7250 [1]): 1.5 µM (active)
Potency (HaCat [2]): 6.68 µM (active)
Potency (NIH3T3): 4.22 µM (active)

CC(C(O)c1ccccc1)N(C)C/C=C/c1ccccc1 (centres undefined)
max response (CRL-7250 [1]): -8.13%
outcome (HaCat [2]): inactive
max response (NIH3T3): 2.21%
outcome (HACAT [3]): inactive

Nc1ccc(Cl)cc1C(=O)c1ccccc1F
max response (CRL-7250 [1]): -4.36%
max response (HaCat [2]): 0.566%
max response (NIH3T3): 0.255%

O=C(N[C@H]1N=C(c2ccccc2F)c2cccc3c2N(CC3)C1=O)c1cc2ccccc2[nH]1
max response (CRL-7250 [1]): 2.91%
outcome (KB-3-1): inactive
max response (NIH3T3): -0.0973%

C#C[C@]1(O)C=C[C@H]2[C@@H]3CCC4=CC(=O)CC[C@@H]4[C@H]3CC[C@@]21CC
max response (CRL-7250 [1]): 0.605%
outcome (HaCat [2]): inactive
max response (KB-3-1): -9.68%
outcome (HACAT [3]): inactive

Clc1ccc(C(OCCN2CCCCC2)c2ccccc2)cc1 (centres undefined)
max response (HaCat [2]): -5.7%
max response (KB-3-1): -23.9%

CC#C[C@]1(O)CC[C@H]2[C@@H]3C[C@H](C)C4=CC(=O)CC[C@]4(C)[C@H]3CC[C@@]21C
Potency (HEK293): 23.7 µM (active)
outcome (HaCat [2]): inactive
outcome (HACAT [3]): inactive

CCN1CCCC1CNC(=O)C(O)(c1ccccc1)c1ccccc1 (centres undefined)
max response (CRL-7250 [1]): -23.4%
max response (HaCat [2]): -7.18%
outcome (NIH3T3): inactive
outcome (HEK293T): inactive

CC(CC(C#N)(c1ccccc1)c1ccccc1)N(C)C (centres undefined)
max response (HaCat [2]): -5.96%
max response (KB-3-1): -8.06%
max response (NIH3T3): -12.2%

CC1Sc2c(C(=O)O)c(=O)c3cc(F)c(N4CCNCC4)cc3n21 (centres undefined)
max response (CRL-7250 [1]): -1.22%
max response (HaCat [2]): 0.258%
outcome (NIH3T3): inactive
